High-throughput results deposited in PubChem by National Center for Advancing Translational Sciences (NCATS).
HTT ATP protect: protects HTT-Q103 PC12 cells, measured by ATP | AID 1471 | Potency, µM (highest dose often 56.4 µM), usual class: activators | 230,000 compounds, 0.14% hits | PC12 HTT-Q103 induced, cytoprotection, ATP luminescence, 40 h; note: nearly all actives have a fitted effect of over 45% in size
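Rat PC12, Q103 Htt exon1-GFP fusion, ecdysone promoter; tebufenozide inducer 100 nM final; compound titration; qHTS, 1500 cells/well; ATPlite luminescent read.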
MBNL1-CUG inh: blocks human MBNL1 binding to CUG repeat RNA; TR-FRET MBNL1-His/biotin-(CUG)12 binding, 665/545 ratio; AID 2675; Potency, µM (series often up to 57.5 µM), usual class: inhibitors; 280,000 compounds, 0.036% hits; Q9NR56; active = well fitted inhibition curve with a large enough effect in the signal ratio, with a control signal flat, not every such curve was filed as active; inconclusive = small, poorly fitted or top-dose-only effect, or effect the other way, or a change in a side signal; inactive = no such curve, though single readings can be large or run the other way; the % refers to the signal ratio
Target sequence (Q9NR56 whole entry, looked up): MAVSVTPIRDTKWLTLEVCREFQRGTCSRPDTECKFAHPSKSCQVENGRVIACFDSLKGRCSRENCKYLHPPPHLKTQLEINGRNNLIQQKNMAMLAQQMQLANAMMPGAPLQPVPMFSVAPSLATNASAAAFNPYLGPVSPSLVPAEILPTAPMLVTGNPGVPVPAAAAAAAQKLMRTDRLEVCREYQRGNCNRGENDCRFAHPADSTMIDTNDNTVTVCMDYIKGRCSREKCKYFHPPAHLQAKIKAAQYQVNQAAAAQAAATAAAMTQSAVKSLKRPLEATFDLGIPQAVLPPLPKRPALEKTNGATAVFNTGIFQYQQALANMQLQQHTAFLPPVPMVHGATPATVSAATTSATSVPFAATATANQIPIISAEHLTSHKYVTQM
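TR-FRET between His-tagged MBNL1 and biotin-(CUG)12 RNA, detected with Tb anti-His antibody (0.055 ng/ul) and streptavidin-XL665 (5 nM), 60 min at room temperature. Compounds titrated 92 nM to 58 uM; 665/545 nm ratio normalized to buffer and complex controls.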
CBFb RUNX1 block: blocks binding between human CBF-beta and RUNX1. Potency, µM (highest dose often 59.8 µM), most hits filed as inhibitors. AlphaScreen CBFb-His/RUNX1-biotin binding, biochemical. 230,000 tested, under 10 active. Q01196+Q13951
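Proteins preincubated together for 20 min at RT before compound addition; 15 min later, nickel and streptavidin beads were added and left 90 min prior to AlphaScreen measurement.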
Lamin A splicing: modulators of lamin A splicing. HeLa LMNA splicing GFP/RFP minigene ratio, 48 h. 200,000 compounds, 0.01% hits. Potency, µM (series often up to 46.1 µM), most hits filed as inhibitors; active = well fitted inhibition curve with a large enough effect in the signal ratio, with a control signal flat, not every such curve was filed as active; inconclusive = small, poorly fitted or top-dose-only effect, or effect the other way, or a change in a side signal; the % refers to the signal ratio
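S3 HeLa stable clones carrying a lamin A-EGFP splicing minigene plus DsRed2 were seeded at 600 cells/well in Opti-MEM with 2% FBS, pin-dosed and incubated 48 h at 37°C. Acumen cytometry (488 nm) gave the GFP/RFP total-intensity ratio.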
HttQ103 aggreg: reduces HttQ103-GFP aggregates in PC12 cells | 220,000 compounds, 1.1% hits | Potency, µM (series often up to 46.1 µM), actives largely listed as inhibitors | AID 1688 | PC12 HttQ103-GFP aggregates, Acumen cytometry, 40 h; note: nearly all actives have a fitted effect of over 60% in size
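Steps: seed 1500 PC12 HTTQ103-GFP cells/well; add tebufenozide, 100 nM final; add compound titration; add ATPLite reagent; quantify GFP aggregates by laser scanning cytometry.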
NPSR antagonist: antagonists of human neuropeptide S receptor cAMP signaling; Q6W5P4; 220,000 compounds, 1% hits; AID 1461; Potency, µM (titrated, usually from 38.3 µM), most hits filed as inhibitors; CHO-NPSR cells, cAMP TR-FRET, antagonist mode; note: nearly all actives have a fitted effect of over 50% in size
Hits are given with their value; n = inactive; u = inconclusive; x = no result shown; [ ] = remark or other dose. Hits are enriched below; roughly 1.1% of the tested compounds scored in any of these assays. Unless noted, calls come from the whole dose curve; as a rule, active = well fitted curve in the direction sought with a large enough effect; inconclusive = small, poorly fitted or top-dose-only effect, or another doubt; inactive = no such curve, though single readings can be large; an effect the other way counts as inactive or inconclusive.

SMILES | HTT ATP protect | MBNL1-CUG inh | CBFb RUNX1 block | Lamin A splicing | HttQ103 aggreg | NPSR antagonist
COc1ccc(/C=N/NC(=O)CSc2nnc(C)n2-c2ccccc2)c(OC)c1OC | n | n | n | n[0.0737 µM] | n | n
Cc1cccc(N2C(=O)CC(SC(=Nc3ccccc3)Nc3ccccc3)C2=O)c1 (configuration not stated) | x | u | n | n | 3.2µM | n
Cc1nn(-c2ccccn2)c2c1-c1nc(N)ncc1CC2 | n | n | n | n | 11µM | n
O=C(CNC(=O)c1ccc(S(=O)(=O)N2CCCC2)cc1)N/N=C/c1c(Cl)cccc1Cl | n[10 µM] | n | n | u | 11µM | n
O=C(Nc1ccccc1)Nc1ccc2snnc2c1 | n[10 µM] | n | n | u | 11µM | n
C=CCn1c(COc2ccccc2)nnc1SCC(=O)N/N=C/c1cc(Cl)ccc1O | n | n | n | u | 7.9µM | n
O=C(Nc1ccc(-c2cn3ccccc3n2)cc1)c1ccc(Cl)cc1 | n[10 µM] | n | n | n | 2.8µM | n
COC(=O)c1ccc2c(c1)C(C)(C)C(/C=C/c1ccc(OC)c(OC)c1OC)=[N+]2C | n | n | n | u | 11µM | 10µM
N#C/C(=N\Nc1ccc(Cl)cc1)C(=O)c1ccccc1 | n | n | n | u | u | 13µM
CCOC(=O)c1c(-c2ccc(OC)cc2)csc1NC(=O)CNCc1ccco1 | n | n | n | n | n | u
CCCCC[C@H](O)/C=C/C=C\C=C\[C@@H](O)C/C=C\CCCC(=O)O | n | x | n | x | x | x
c1ccc(Nc2nc(NCC3CCCO3)c3ccccc3n2)cc1 (configuration not stated) | n | x | n | x | u | n
O=C1C(Cl)=C(N2CCCCC2)C(=O)C(Cl)=C1c1cnc(N2CCCCC2)s1 | n[10 µM] | n | x | n | n | 6.3µM
COc1cccc(/C=N/NC(=O)CNC(=O)C2COc3ccccc3O2)c1O (configuration not stated) | n[10 µM] | u | n | u | 12.6µM | n
CC(=O)Oc1c(C)cc(Cl)cc1C(=O)Nc1ccc([N+](=O)[O-])cc1Cl | n[10 µM] | n | n | u | 0.25µM | n
CCCCCc1ccc(OCCOCCn2c[n+](C)c3ccccc32)c(CCCCC)c1 | n | n | n | x | 11µM | n
CC(C)c1nn2c(=O)cc(COC(=O)c3ccc(NC(=O)COc4ccccc4)cc3)nc2s1 | x | x | x | n | x | x
CCCn1c(=O)c(C(=O)NNC(=O)c2ccc(Cl)cc2Cl)c(O)c2ccccc21 | x | n | x | x | x | x
O=C(Nc1ncccn1)C1CCCCC1 | n[10 µM] | n | n | x | n[9.22 µM] | n
CCCSS/C(CCO)=C(/C)N(C=O)Cc1cnc(C)nc1N | n | x | x | x | n | x
O=C(NC(c1ccc(Cl)cc1)c1cc(Cl)c2cccnc2c1O)c1cccnc1 (configuration not stated) | n[10 µM] | u | n | u | 8.9µM | n
CC(C)NC(=O)CSc1nc2ccccc2c(=O)n1Cc1ccc(C(=O)NC(C)C)cc1 | x | x | x | n | x | x
CCOc1ccc(Nc2nc(NCC3CCCO3)c3ccccc3n2)cc1 (configuration not stated) | n | u | n | x | 14µM | u
CC[C@H](C)[C@H](NC(=O)[C@H](Cc1ccc(O)cc1)NC(=O)[C@H](Cc1cnc[nH]1)NC(=O)[C@H](CCCNC(=N)N)NC(=O)[C@H](CC(C)C)NC(=O)[C@H](C)NC(=O)[C@H](CO)NC(=O)[C@H](Cc1ccc(O)cc1)NC(=O)[C@H](Cc1ccc(O)cc1)NC(=O)[C@H](CCCNC(=N)N)NC(=O)[C@H](C)NC(=O)[C@H](CC(C)C)NC(=O)[C@H](CC(=O)O)NC(=O)[C@H](CCC(=O)O)NC(=O)[C@H](C)NC(=O)[C@@H]1CCCN1C(=O)[C@H](C)NC(=O)[C@H](CC(=O)O)NC(=O)[C@H](CCC(=O)O)NC(=O)CNC(=O)[C@@H]1CCCN1C(=O)[C@H](CC(N)=O)NC(=O)[C@H](CC(=O)O)NC(=O)[C@@H]1CCCN1C(=O)[C@H](CCCCN)NC(=O)[C@H](CO)NC(=O)[C@@H]1CCCN1C(=O)[C@@H](N)Cc1ccc(O)cc1)C(=O)N[C@@H](CC(N)=O)C(=O)N[C@@H](CC(C)C)C(=O)N[C@H](C(=O)N[C@H](C(=O)N[C@@H](CCCNC(=N)N)C(=O)N[C@@H](CCC(N)=O)C(=O)N[C@@H](CCCNC(=N)N)C(=O)N[C@@H](Cc1ccc(O)cc1)C(N)=O)[C@@H](C)O)[C@@H](C)CC | x | x | n | x | x | x
Cc1ccc(C2=NOC(=O)/C2=C\C=C\c2ccccc2)cc1 | n[10 µM] | n | n | u | n | 10µM
SMILES | HTT ATP protect | MBNL1-CUG inh | CBFb RUNX1 block | Lamin A splicing | HttQ103 aggreg | NPSR antagonist
N#Cc1ccccc1OCC(O)CS(=O)(=O)c1ccccc1 (configuration not stated) | n | n | n | x | n[9.22 µM] | n
CCCCCCCCCCCCCCCC[n+]1ccc(C(N)=O)cc1 | n[10 µM] | x | n | n | n | n
NC1=C2NC=N[C@@H]2N(C/C=C\c2ccccc2)C=N1 | n[10 µM] | x | x | x | x | x
CC(=O)N[C@H]1CSSC[C@@H](C(=O)N2CCC[C@H]2C(=O)N2CCC[C@H]2C(=O)N[C@@H](CCCCN)C(=O)N[C@@H](CC(=O)O)C(N)=O)NC(=O)CNC(=O)[C@H](Cc2c[nH]c3ccccc23)NC(=O)[C@H](CCCNC(=N)N)NC(=O)[C@@H](Cc2ccc(Cl)c(Cl)c2)NC(=O)[C@H](Cc2cnc[nH]2)NC(=O)[C@H](CCC(=O)O)NC1=O | x | x | n | x | x | x
COc1ccc(Cn2c(-c3ccc(C)cc3)c[n+]3ccccc23)cc1 | n[1.9 µM] | n | n | u | 8.9µM | n
COc1ccc(/C=C2\N=C(c3ccccc3)N(c3ccc(C(=O)O)cc3)C2=O)cc1OC | n[10 µM] | n | n | x | n[9.22 µM] | 13µM
Cc1ccc(CN2CCN(CC3CC4C=CC3C4)CC2)cc1 (configuration not stated) | n | n | n | n | 3.2µM | n
